The campaign covered roughly 200,000 compounds. About 5,100 (2.5%) were called active.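 How the source made its calls: active means activation above the screen-wide mean activation plus 3 SD (cut at about 130% in these data); inactive means the rest.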 Only a selection was taken, and actives are over-represented in it overall.
Test: potentiators of IFN-gamma driven STAT1 reporter – cell-based, HTS, luciferase reporter, primary screen (AID 932);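 further: raw ratio to IFN-gamma control signal so 100% means no change and 0% no light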
Details: NIH 3T3 STAT1-luciferase reporter, luminescence, at 5.5 µM, stronger effect = higher value, 100% = IFN-gamma alone, no compound

| SMILES | activation (% of control) |
| --- | --- |
| CCc1nnc(NC(=O)CSc2nc(SC)ns2)s1 | 101% (inactive) |
| CCN(CC(=O)NCc1cccs1)S(=O)(=O)c1ccc(NC(C)=O)cc1 | 104% (inactive) |
| CS(=O)(=O)n1nc(-c2ccco2)nc1N | 105% (inactive) |
| CN(CC(=O)NCCc1ccccc1)S(=O)(=O)c1cnc[nH]1 | 95.9% (inactive) |
| ClC1(Cl)CC1CSc1ncn[nH]1 (stereo not given) | 102% (inactive) |
| O=c1oc(-c2ccco2)nc2sc3c(c12)CCCCC3 | 110% (inactive) |
| COCCCNC(=S)N(Cc1ccccc1)Cc1ccc(F)cc1 | 90% (inactive) |
| O=C1C(C=NCC2CCCO2)=C(O)c2ccccc21 (stereo not given) | 137% (active) |
| CC(C)N1CCC(NC(=O)Nc2ccccc2)CC1 | 95.4% (inactive) |
| CCn1c(/C=C/Nc2ccccc2)[n+](CC)c2ccc(C(=O)OCC(F)(F)F)cc21 | 88.3% (inactive) |
| COc1cc(C(=O)N2C(=O)c3cccc(N)c3C2=O)cc(OC)c1OC | 104% (inactive) |
| O=C(Nc1ccccc1)c1cc2ccccc2[nH]1 | 137% (active) |
| Cc1ccc(-c2cn3cc(C)ccc3n2)cc1 | 12.9% (inactive) |
| COc1cccc(C(=O)Nc2ccc(N3CCCC3)cc2)c1 | 127% (inactive) |
| Cc1cc(Oc2ccccc2)nc(N2CCOCC2)n1 | 100% (inactive) |
| Cc1nccc(-c2ccc(-n3c(C)ccc3C)cc2)n1 | 101% (inactive) |
| CC(C)Oc1ccc(Cc2n[nH]c(=S)n2Cc2ccccc2)cc1Cl | 90.5% (inactive) |
| Cc1c(C(=O)Nc2cccc(-c3nnc4n3CCCCC4)c2)oc2ccccc12 | 104% (inactive) |
| COc1cc(S(=O)(=O)N2CCOCC2)ccc1NC(=O)COc1ccc(N(C)S(=O)(=O)c2ccc(C)cc2)cc1 | 88.9% (inactive) |
| O=C(Nc1nc(-c2ccc(-c3ccccc3)cc2)cs1)c1cnccn1 | 113% (inactive) |
| C=CCSc1nc2ccccc2[nH]1 | 109% (inactive) |
| CN1C=CC=C/C1=C1\SC(=S)N(Cc2ccccc2)C1=O | 104% (inactive) |
| C=C(C)CSc1nc(N)c2c3c(sc2n1)CCC3 | 135% (active) |
| Cc1nn(C)c(C)c1Sc1ccccc1N | 99.2% (inactive) |
| CCNc1nc(NC(C)C)nc(N2CC(=O)N(CC(=O)OCC)C2=N)n1 | 93.2% (inactive) |

| SMILES | activation (% of control) |
| --- | --- |
| COc1ccc(-c2nc3cnccn3c2NC(C)(C)CC(C)(C)C)cc1O | 102% (inactive) |
| Cc1ccc(C(=O)COC(=O)c2cccc(N3C(=O)c4c(C)nc5ccccc5c4C3=O)c2)cc1C | 149% (active) |
| CN(C)c1ccnc2sc3c(=O)n(Cc4ccccc4)cnc3c12 | 78.3% (inactive) |
| Brc1ccc2nc(N3CCCC3)sc2c1 | 134% (active) |
| COc1ccc(-c2csc(NC(=O)CCCc3cccs3)n2)cc1 | 91.3% (inactive) |
| Cc1ccc(S(=O)(=O)N(NC2=NS(=O)(=O)c3ccccc32)C(=O)c2ccccc2)cc1 | 106% (inactive) |
| O=C(c1ccc2c(c1)N(Cc1ccc(F)cc1)C(=O)c1ccccc1S2(=O)=O)N1CCN(c2ccccn2)CC1 | 97.5% (inactive) |
| COc1ccc(-c2cn3ccsc3n2)cc1 | 135% (active) |
| CCCc1cc(-c2nc(-c3ccc(C)cc3)cs2)ccn1 | 99.8% (inactive) |
| CCn1c(CNS(=O)(=O)c2ccc(Cl)cc2)n[nH]c1=S | 94.3% (inactive) |
| Cc1ccc(C(=O)NC2CCN(C(=O)N3CCOCC3)CC2)cc1 | 98.8% (inactive) |
| CCC(NC(=O)c1ccccc1NC(=O)c1ccccc1)C(=O)NNC(=O)CSc1nc2ccccc2o1 (stereo not given) | 94% (inactive) |
| COc1ccc(N2CCN(C(=O)/C(C#N)=C/c3ccccc3)CC2)cc1 | 105% (inactive) |
| Cc1cccc(-n2c(C)cc(/C=N/NC(N)=S)c2C)c1 | 110% (inactive) |
| O=C(Nc1ccc2c(c1)OCCO2)C1CCCN(c2ncccn2)C1 (stereo not given) | 143% (active) |
| Cc1ccc(C(=O)CSc2nc3ccccc3c(=O)n2N)o1 | 140% (active) |
| O=C(c1cnn2ccccc12)N1CCc2ccccc21 | 136% (active) |
| Cc1ccc(-n2c(SCC(=O)N3c4ccccc4Sc4ccccc43)nnc2-c2ccncc2)cc1 | 109% (inactive) |
| COc1cc(/C=N/N=C(\N)c2nonc2N)cc(OC)c1OC | 102% (inactive) |
| O=C(C(=O)N1CCc2ccccc2C1)c1c[nH]c2ccccc12 | 105% (inactive) |
| CCOC(=O)c1ccccc1N1C(=O)C2Sc3[nH]c(=O)sc3C(/C=C/c3ccccc3)C2C1=O (stereo not given) | 114% (inactive) |
| Cc1ccc(NC(=O)Nc2ccccc2)c(Br)c1 | 164% (active) |
| CCOC(=O)c1cccc(NC(=O)CCOc2ccccc2)c1 | 97.3% (inactive) |
| O=C(CC12CC3CC(CC(C3)C1)C2)NCc1ccco1 | 97.2% (inactive) |
| COc1ccc(OC)c(/C=C/C(=O)OCC(=O)Nc2ccc3c(c2)OCCO3)c1 | 98.4% (inactive) |

| SMILES | activation (% of control) |
| --- | --- |
| Cc1ccc(NC(=O)c2sccc2C)cc1[N+](=O)[O-] | 138% (active) |
| CCNC(=S)N1CCC(c2nc3cc(C)c(C)cc3[nH]2)CC1 | 96.7% (inactive) |
| O=C(NCc1ccc2c(c1)OCO2)c1ccc(Cl)s1 | 99.1% (inactive) |
| O=C(N/N=C/C=C/c1ccco1)c1cccs1 | 127% (inactive) |
| COc1cc(CNc2ncn[nH]2)ccc1OCc1ccccc1C | 131% (active) |
| CC(Nc1nc(N2CCN(CCO)CC2)nc2ccccc12)c1ccccc1 (stereo not given) | 106% (inactive) |
| COc1ccc2c(c1)CCc1c(C(=O)Nc3c(C)n(C)n(-c4ccccc4)c3=O)noc1-2 | 106% (inactive) |
| Cc1ccnc(NC(=O)c2ccco2)n1 | 101% (inactive) |
| O=C(Nc1ccccc1)c1ccc2nsnc2c1 | 113% (inactive) |
| Cc1ccc(NC(=O)c2c(NC(=O)CCC(=O)O)sc3c2CCCCC3)cc1 | 105% (inactive) |
| O=C(O)c1ccc(NC(=O)c2cn(-c3ccccc3)nc2-c2ccc(Cl)cc2)cc1 | 122% (inactive) |
| CCc1ccc(NC2Nc3cc(C)nn3S2)cc1 (stereo not given) | 171% (active) |
| O=c1[nH]n(-c2ccc([N+](=O)[O-])cc2)c(=O)c2ccccc12 | 101% (inactive) |
| COC(=O)c1cccc([N+](=O)[O-])c1CS(=O)(=O)c1ccc(C)cc1 | 98.8% (inactive) |
| CCNC(=O)c1ccc(OCC(=O)Nc2ccc(F)cc2)c(OC)c1 | 105% (inactive) |
| Cc1ccc(O)c(CCc2ccccc2)n1 | 104% (inactive) |
| CN(CC(=O)Nc1ccccc1[N+](=O)[O-])Cc1ccc(Br)cc1 | 97.7% (inactive) |
| CSc1nc2ccc(NC(=O)c3c(F)cccc3F)cc2s1 | 145% (active) |
| CCOc1ccc(/C=N/Nc2nncc(-c3ccccc3)n2)cc1OC | 107% (inactive) |
| CNC(=O)CSc1nnnn1-c1ccc(C)cc1C | 97.7% (inactive) |
| CC(=NCC1CCCO1)c1c(O)[nH]c(=O)[nH]c1=O (stereo not given) | 106% (inactive) |
| COc1ccc(-n2c(C)nn(CC3CC3)c2=O)cc1 | 97.8% (inactive) |
| CCOC(=O)/C=c1\s/c(=C\c2ccc(C#N)cc2)c(=O)n1CC(=O)Nc1cccc(C)c1C | 102% (inactive) |
| CCOC(=O)c1cc(-c2ccc(F)cc2)n(CC(=O)NCc2ccccn2)c1C | 96.2% (inactive) |
| Cc1ccc2nc(-c3ccc(NC(=O)CN(C)S(=O)(=O)c4ccccc4)cc3)sc2c1 | 102% (inactive) |

| SMILES | activation (% of control) |
| --- | --- |
| Cc1cccc(C(=O)c2cccc(C)c2)c1 | 103% (inactive) |
| COc1ccc(-n2c(C)nc3c(cnn3-c3ccccc3)c2=O)cc1 | 88.7% (inactive) |
| Cc1ccc(NC(=S)N(CCCN2CCCC2)Cc2cccn2Cc2ccc(Cl)cc2)cc1 | 85.3% (inactive) |
| CC(=O)Nc1ccc(S(=O)(=O)NC2(C(F)(F)F)C(=O)Nc3c2c(=O)[nH]c(=O)n3Cc2ccccc2)cc1 (stereo not given) | 108% (inactive) |
| CC(/C=N/NC(=O)c1ccncc1)=C\c1ccco1 | 98.5% (inactive) |
| CC(C)(C)c1ccc(/C=C/C(=O)NC2CCS(=O)(=O)C2)cc1 (stereo not given) | 104% (inactive) |
| O=C(c1cccc2ccccc12)N1CCN(c2ccccc2F)CC1 | 101% (inactive) |
| COc1ccc(CNC(=O)CN2CCC(n3nnc4cc(F)ccc43)CC2)cc1 | 88.1% (inactive) |
| CN1C(=O)/C(=C/C=C2\SCCN2C)OC1=S | 158% (active) |
| COc1cccc(C(=O)Nc2ccc(NC(=O)c3ccco3)cn2)c1 | 108% (inactive) |
| O=C(NC1CCCC1)c1ccc(Br)s1 | 108% (inactive) |
| CN(C)S(=O)(=O)Oc1ccccc1C(=O)Nc1ccccc1Cl | 91.9% (inactive) |
| COc1ccc(OC)c(Nc2nc(-c3ccc(O)c(O)c3)cs2)c1 | 102% (inactive) |
| CCCCSc1nc2ccccc2[nH]1 | 121% (inactive) |
| Cn1c(=O)c2c(ncn2CC(=O)N/N=C/c2cn[nH]c2-c2ccc(F)cc2)n(C)c1=O | 109% (inactive) |
| O=C(Nn1c(SCc2ccc([N+](=O)[O-])cc2)nc2ccccc2c1=O)c1ccc(F)cc1 | 150% (active) |
| O=C(Nc1cccc(F)c1)c1coc(=O)c(Br)c1 | 89.3% (inactive) |
| CN(C)CCCN1C(=O)CSC1c1ccc([N+](=O)[O-])cc1 (stereo not given) | 95% (inactive) |
| COc1cc(C(=O)N[C@@H](C)C(=O)NCc2ccco2)cc(OC)c1OC | 102% (inactive) |
| Clc1cccc(N=C2NN=C(c3ccc4c(c3)OCCO4)CS2)c1 | 148% (active) |
| O=C(Nc1ccccc1Cl)c1ccc2nsnc2c1 | 133% (active) |
| COc1ccc(CCNC(=O)C(=O)NCc2ccccc2C)cc1OC | 96.8% (inactive) |
| O=C(Cn1c(-c2cncs2)nc2ccccc21)NC1CCCC1 | 103% (inactive) |
| CCCC(NC(=O)c1ccco1)c1nc2ccccc2[nH]1 (stereo not given) | 97.5% (inactive) |
| Cc1ccc(-c2nc3ccccc3[nH]2)cc1N | 118% (inactive) |
